# NPSR antagonist = qHTS Assay for Antagonists of the Neuropeptide S Receptor: cAMP Signal Transduction; CHO-NPSR cells, cAMP TR-FRET, antagonist mode; 220,000 compounds, 1% hits; Q6W5P4; AID 1461, 2008; Potency, µM (titrated, usually from 38.3 µM), for the others: at the highest dose activity change, negative = inhibition, hits mostly inhibitors; active = well fitted curve in the direction sought with a large enough effect; inconclusive = small, poorly fitted or top-dose-only effect, or another doubt; inactive = no such curve, though single readings can be large; an effect the other way counts as inactive or inconclusive; note: potency is the fitted concentration of half-maximal effect; nearly all actives have a fitted effect of over 50% in size
# Target sequence (Q6W5P4 whole entry, looked up): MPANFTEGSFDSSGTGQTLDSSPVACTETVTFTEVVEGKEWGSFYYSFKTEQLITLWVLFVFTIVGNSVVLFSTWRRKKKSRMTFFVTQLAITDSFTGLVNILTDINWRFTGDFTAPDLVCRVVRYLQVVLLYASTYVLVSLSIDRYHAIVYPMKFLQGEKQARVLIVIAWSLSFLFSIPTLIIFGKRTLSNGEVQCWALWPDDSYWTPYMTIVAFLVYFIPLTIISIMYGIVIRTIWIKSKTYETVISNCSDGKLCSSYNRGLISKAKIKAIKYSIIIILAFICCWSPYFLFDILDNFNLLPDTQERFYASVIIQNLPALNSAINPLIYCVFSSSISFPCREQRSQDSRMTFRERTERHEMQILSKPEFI
# PNC inhibitor = High Content Assay for Compounds that inhibit the Assembly of the Perinucleolar Compartment; PC3M PTB-GFP, PNC prevalence imaging, 16 h; hits give low values; activity change (PNC), negative = inhibition, % at 10 µM; 140,000 compounds, 3.1% hits; AID 2417, 2010;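 active = readout at or below -70, meaning at least 70% loss of cells showing the perinucleolar compartment, a nuclear body marking cancer cells; inconclusive = readout between -30 and a set limit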;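 note: plate controls were DMSO wells for no effect and camptothecin positive control wells for full effect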
#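 Read-out is percentage of cells bearing a perinucleolar compartment, from automated 20x imaging of fixed, Hoechst-stained PC3M PTB-GFP cells. Cells were seeded 4 h, then exposed 16 h to compound (23 nl of library stock) in duplicate plates.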
# IMPase Li cell = qHTS Assay for Identifying the Cell-Membrane Permeable IMPase Inhibitors: Potentiation with Lithium; CHO-M1 cells, IP1 TR-FRET (IP-One), carbachol + lithium; Potency, µM (doses to about 59.4 µM), without a hit: at the top dose activity, negative = IMPase inhibition, actives largely listed as inhibitors; 210,000 compounds, 0.35% hits; AID 1457, 2008; active = well fitted curve in the direction sought with a large enough effect; inconclusive = small, poorly fitted or top-dose-only effect, or another doubt; inactive = no such curve, though single readings can be large; an effect the other way counts as inactive or inconclusive;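 note: IP1 builds up when IMPase is blocked and the TR-FRET signal falls; potency is the fitted concentration of half-maximal effect; plate controls were basal vehicle for no effect and high inhibitor control for full effect; nearly all actives have a fitted effect of over 50% in size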
#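 Lithium-sensitised IP1 accumulation assay; M1-expressing CHO cells treated 30 min at 37C with compound. Competitive antibody detection by time-resolved FRET followed a 10 min room-temperature lysis step.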
# ALDH1A1 inh = qHTS Assay for Inhibitors of Aldehyde Dehydrogenase 1 (ALDH1A1); Aldehyde dehydrogenase 1A1 (Homo sapiens), P00352; Purified ALDH1A1, NADH fluorescence, propionaldehyde substrate; Potency, µM (series often up to 75.3 µM), for inactives: at the highest dose activity, negative = inhibition, hits mostly inhibitors; 220,000 compounds, 7.3% hits;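 note: potency is the fitted concentration of half-maximal effect; plate controls were no enzyme wells and a reference inhibitor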
# IMPase inh = qHTS Assay for Identifying the Cell-Membrane Permeable IMPase Inhibitors; inhibition (IP1 accumulation), % at 46.1 µM; 120,000 tested, under 10 active; CHO-M1 cells, IP1 accumulation, HTRF TR-FRET ratio; Inositol monophosphatase 1 (Rattus norvegicus), P97697; active = well fitted curve in the direction sought with a large enough effect in the signal ratio, not every such curve was filed as active; inconclusive = small, poorly fitted or top-dose-only effect, or a change in a side signal; inactive = no such curve, though single readings can be large or run the other way; the % refers to the signal ratio;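 note: cells stimulated with carbachol in lithium chloride buffer; plate controls were DMSO basal wells for no effect and reference inhibitor wells for full effect; higher means more IMPase inhibition seen as more IP1 and lower FRET ratio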
#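 Measured: the HTRF emission ratio (665/620 nm) plus the 620 nm donor channel, each fitted to the Hill equation to give AC50. Cells were CHO-M1 given compounds up to 46 uM and a 30 min carbachol stimulation at 37C.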
# HPGD block = qHTS Assay for Inhibitors of HPGD (15-Hydroxyprostaglandin Dehydrogenase) | Potency, µM, inactives show top-dose activity change, negative = inhibition, most hits filed as inhibitors | purified HPGD, NADH fluorescence kinetic, PGE2 substrate | 150,000 compounds, 4.3% hits | 15-hydroxyprostaglandin dehydrogenase [NAD(+)] (Homo sapiens), P15428; note: potency is the fitted concentration of half-maximal effect
#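 NADH formation kinetics: reaction with 30 uM PGE2 and 1 mM NAD+ (final), 20 nM enzyme, Tris-HCl pH 8 with Tween 20, after 15 min compound preincubation at room temperature. Fluorescence change, last versus first of five reads.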
# * marks the source's active call; other numbers are inactive results; u = inconclusive; x = no result given; [ ] = remark or other dose. In the library only some 11% were active in any assay of this set; here they are far more common. Unless noted, calls come from the whole dose curve; as a rule, active = well fitted inhibition curve with a large enough effect (not every such curve was filed as active); inconclusive = small, poorly fitted or top-dose-only effect, or another doubt; inactive = no such curve, though single readings can be large or run the other way. Unless noted, % is set by controls: 0 for no effect and ±100 for the full control effect.
SMILES,NPSR antagonist,PNC inhibitor,IMPase Li cell,ALDH1A1 inh,IMPase inh,HPGD block
CN1C(=S)N(c2cccnc2)C(=O)/C1=C\c1ccc(N(C)C)cc1,-41%,x,13%,13µM*,x,x
COc1ccc(C(=O)Nc2cccc(C(=O)N3CCCC3)c2)cc1,-3%[46.1 µM],u,13%[38.3 µM],u,-2,-14%
CC1=CC(=O)C=C(C)C1=NOS(=O)(=O)c1ccccc1,7.9µM*,-14,57%[38.3 µM],u,u,-15%
CCOC(=O)N1CCC(NC(=O)CSc2cc(=O)n(C)c3ccccc23)CC1,-25%[46.1 µM],u,x,2%,u,x
O=[N+]([O-])c1ccc(CN2CCOCCOCCN(Cc3ccc([N+](=O)[O-])cc3)CCOCC2)cc1,-9%,-16,16%,u,x,-11%
O=C(OC(C(=O)NCc1ccc2c(c1)OCO2)c1ccccc1F)c1ccco1 (stereo not drawn),-8%[46.1 µM],13,14%[38.3 µM],1.6µM*,6,u
CCn1nc(C)c(NS(=O)(=O)c2ccccc2)c1C,-1%[46.1 µM],-105*,23%[38.3 µM],-5%,0,-8%
Cc1cccc(N2CCN(CC(=O)Nc3ccc(-n4cnnn4)cc3)CC2)c1C,-3%[46.1 µM],36,-22%[38.3 µM],6%,1,-13%
O=C1C2C3C=CC(CC3)C2C(=O)N1/N=C/c1c[nH]c2ccccc12 (stereo not drawn),6%,x,2%,u,x,x
O=C(c1cc2ccccc2c(=O)o1)N1CCCCCC1,12%,3,6%,u,x,18µM*
CN(C)c1ccc(-n2cccc2/C=C/[N+](=O)[O-])cc1,7.9µM*,x,13%,u,x,x
COc1cc(OC)cc(C(=O)Nc2ccc(NC(=O)c3ccco3)c(Cl)c2)c1,-10%,x,-11%,u,x,x
O=C(Nc1cc(SCC(O)CO)cc([N+](=O)[O-])c1)c1ccc(-n2cnnn2)cc1 (stereo not drawn),3%,x,-8%,u,x,x
Cc1ccsc1/C=N/NC(=S)NCc1ccccc1,-46%,x,1%,8%,x,x
CCN(CC)c1ccc2cc(-c3nnc(-c4ccccc4)o3)c(=O)oc2c1,-14%[46.1 µM],-100*,-5%,u,0,-16%
OCCC1CN(Cc2nc3ccccc3[nH]2)CCN1C1CCCC1 (stereo not drawn),-9%,x,3%,3%,x,x
O=C(Nc1cc(C(F)(F)F)ccc1-n1cncn1)c1ccc(Br)cc1,-6%[46.1 µM],-27,-4%[38.3 µM],10%,2,-3%
CCCCN1C[C@H](O)[C@@H](O)[C@H](O)[C@H]1CO,1%,u,-3%,-2%,x,-9%
CC(=O)Nc1ccc(S(=O)(=O)NNC(=O)c2ccc(S(=O)(=O)N3CCCCC3)cc2)cc1,6%,-27,2%,-9%,x,1%
CC(=O)Nc1ccc(N2C(=O)CC(N3CC(C)OC(C)C3)C2=O)cc1 (stereo not drawn),7%[46.1 µM],8,-14%[38.3 µM],7.9µM*,-4,-14%
CCOC(=O)C1CCCN(C(=O)c2ccc([N+](=O)[O-])cc2)C1 (stereo not drawn),9%,39,-2%,u,x,-28%
Cc1cccc(-n2ncc3c(NCCc4ccc(S(N)(=O)=O)cc4)ncnc32)c1,-28%[46.1 µM],-3,-2%[38.3 µM],u,-5,-27%
CCN1C(=O)CC(Sc2ccccc2C(=O)O)C1=O (stereo not drawn),-4%[46.1 µM],u,29%[38.3 µM],0%,-4,1%
CC1CCC2(CC1)NC(=O)N(CC(=O)Nc1nc(-c3ccc(F)cc3)cs1)C2=O (stereo not drawn),18%[46.1 µM],u,14µM*,u,1,-13%

# Screening results as filed in PubChem.
